Compounds with a hit are over-represented: about 1.6% of the library has one in this group of screens.
KCNQ2 pot = KCNQ2 (rat) channel potentiation; B-score at 10 µM; 310,000 tested, 0.54% active; O88943; CHO-K1 KCNQ2, FluxOR thallium flux fluorescence; active compounds read high;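 active = fluorescence ratio B-score at least 3 SD of library B-scores, with initial fluorescence B-score within 3 of them, cut at about 5.3 in these data; same plate scores as AID 2156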;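 also: B-score of peak minus minimum over baseline fluorescence ratio after K+ and Tl+ stimulus; positive B-score means potentiation of KCNQ2 with more thallium influx and brighter signal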
Target sequence (O88943 whole entry, looked up): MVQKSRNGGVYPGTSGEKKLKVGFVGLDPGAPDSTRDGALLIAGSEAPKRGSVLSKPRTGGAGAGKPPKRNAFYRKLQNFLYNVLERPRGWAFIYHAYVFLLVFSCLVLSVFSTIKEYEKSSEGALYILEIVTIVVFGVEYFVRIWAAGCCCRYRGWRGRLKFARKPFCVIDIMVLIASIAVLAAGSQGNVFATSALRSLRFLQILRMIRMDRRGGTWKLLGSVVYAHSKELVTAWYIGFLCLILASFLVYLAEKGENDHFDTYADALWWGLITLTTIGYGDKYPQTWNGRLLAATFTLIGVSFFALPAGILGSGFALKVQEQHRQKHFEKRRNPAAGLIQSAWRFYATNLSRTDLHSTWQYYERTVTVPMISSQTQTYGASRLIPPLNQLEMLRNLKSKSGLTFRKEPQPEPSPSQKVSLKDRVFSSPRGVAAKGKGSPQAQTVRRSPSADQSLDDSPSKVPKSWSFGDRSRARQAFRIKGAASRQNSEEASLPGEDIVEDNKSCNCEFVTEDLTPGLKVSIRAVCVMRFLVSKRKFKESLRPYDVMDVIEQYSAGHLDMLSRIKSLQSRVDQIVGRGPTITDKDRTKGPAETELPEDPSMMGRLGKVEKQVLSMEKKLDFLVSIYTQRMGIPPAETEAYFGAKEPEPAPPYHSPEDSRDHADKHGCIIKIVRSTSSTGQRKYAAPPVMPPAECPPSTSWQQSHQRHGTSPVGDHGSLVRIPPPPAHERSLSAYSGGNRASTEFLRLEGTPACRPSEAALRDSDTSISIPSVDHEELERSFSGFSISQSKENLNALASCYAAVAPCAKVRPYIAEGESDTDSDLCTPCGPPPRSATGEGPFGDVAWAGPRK
KCNQ2 inh = blocks the rat KCNQ2 potassium channel; O88943; CHO-K1 KCNQ2, FluxOR thallium flux, 20 min; active compounds read low; B-score at 10 µM; 310,000 tested, 1.1% active; AID 2156;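 active = fluorescence ratio B-score at most minus 3 library SDs, with starting brightness B-score within 2 library SDs, cut at about -5.5 in these data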
Large screens that a line does not name were inactive.

Cc1cc(Oc2ccc(N)cn2)cc(C)c1Cl	none
CCc1nc(SCC(=O)Nc2ccccc2OC)c2c(C)c(C)sc2n1	KCNQ2 inh -5.8
CCOC(=O)CSC1=NC(=O)/C(=C/c2ccc(OC)cc2)S1	none (no result: KCNQ2 pot)
CCN(CC)CC#CCC(O)(c1ccccc1)c1ccccc1	none (no result: KCNQ2 pot)
COc1ccc(NC(=O)[C@H](Cc2c[nH]c3ccccc23)NC(=O)[C@@H]2Cc3ccccc3CN2)cc1	none (no result: KCNQ2 pot)
Cc1noc(C)c1S(=O)(=O)N(CC(=O)NC1CCCC1)c1ccc(C(C)C)cc1	none (no result: KCNQ2 pot)
COc1cc(C(=O)NC(C)CCn2cccn2)ccc1OC1CCN(C(C)=O)CC1 (stereo not drawn)	none
Cc1c(C(=O)OCC(=O)Nc2c(C)n(C)n(-c3ccccc3)c2=O)oc2ccccc12	none
CCOc1cc(CNCCSc2nnnn2C)cc(Br)c1OCc1ccccc1F	none
Cc1ccc(-c2noc(CN(C(=O)CCN3C(=O)c4ccccc4C3=O)C(C)C)n2)cc1	KCNQ2 inh -5.71
COc1ccc2nc(N3CCCCC3)c(/C=C3\SC(=S)NC3=O)cc2c1	KCNQ2 pot 11
Cc1cccc(C(=O)CC(=O)c2cc(Cl)ccc2O)c1	none
CCOC(=O)c1cnc(/N=C/N(C)C)s1	none (no result: KCNQ2 pot)
O=C(CCc1nc2ccccc2[nH]c1=O)N/N=C/c1ccccc1	none (no result: KCNQ2 pot)
COc1ccc2oc(C(=O)N(C)Cc3ccc4c(c3)OCCO4)c(C)c2c1	KCNQ2 inh -6.7
N#Cc1nc(Cc2ccccc2)oc1N1CCC(Cc2ccccc2)CC1	none (no result: KCNQ2 pot)
CCCCCCNC(=O)c1cc(S(=O)(=O)N2CCc3ccccc32)ccc1F	none (no result: KCNQ2 pot)
Cc1onc(-c2ccccc2)c1C(=O)Nc1ccc(Br)cc1Cl	none (no result: KCNQ2 pot)
CCc1nc2ccc(C(=O)N3CCN(c4ccccc4F)CC3)cc2nc1CC	none (no result: KCNQ2 pot)
COc1ccc(C(=O)N/C(=C\c2ccco2)C(=O)OCc2ccco2)cc1	none
CC1CCC(C(C)C)C(OC(=O)C2=C3c4ccccc4S(=O)(=O)N3CC2)C1 (stereo not drawn)	KCNQ2 inh -6.1
Cc1ccc(C)c(NS(=O)(=O)c2ccc(-c3cnc(C4CC4)o3)cc2)c1	KCNQ2 inh -6.8
Cc1nc(CNC(=O)CC2C(=O)NCCN2Cc2ccc(F)cc2)cs1 (stereo not drawn)	none (no result: KCNQ2 pot)
CCCn1c(N)c(C(=O)CN2CCc3ccccc3C2)c(=O)n(C)c1=O	none (no result: KCNQ2 pot)
Cn1c(N)c(N2CCN(c3ccccc3)CC2)c(=O)[nH]c1=O	none
CCN(CC)c1ccc(NC(=O)C2CCCC2)cc1	none
CC1CN(C(=O)c2cc(S(=O)(=O)N(C)c3ccc(F)cc3)ccc2Cl)CC(C)O1 (stereo not drawn)	none
O=C1C(Cl)=C(N2CCCCC2)C(=O)C(Cl)=C1c1cnc(N2CCCCC2)s1	none (no result: KCNQ2 pot)
O=[N+]([O-])c1ccc(COP(=O)(O)OCc2ccc([N+](=O)[O-])cc2)cc1	none
Cc1ccc(S(=O)(=O)N2CCOCC2)cc1NC(=O)COC(=O)CNC(=O)c1ccc(Cl)cc1Cl	none (no result: KCNQ2 pot)
CCOc1ccccc1NC(=O)CSc1nnc(CNC(=O)c2c(F)cccc2Cl)o1	none
Cc1ccc(O)c(Nc2c3ccccc3nc3ccccc23)c1	KCNQ2 inh -5.61
Cn1ccnc1SCC(=O)Nc1ccc2c(c1)OC(F)(F)O2	none
CC(NC(=O)c1c(O)c2ccccc2n(C)c1=O)c1ccccc1 (stereo not drawn)	KCNQ2 inh -5.8
COCCCNCC(O)C(F)(F)F (stereo not drawn)	none
COc1ccccc1CNC(=O)C(=O)NCC1OCCN1S(=O)(=O)c1ccc(Br)cc1 (stereo not drawn)	none (no result: KCNQ2 pot)
CO/N=C/c1cc([N+](=O)[O-])ccc1Sc1ccc(C)cc1	KCNQ2 inh -7.4
O=C(c1ccc(Cl)c(Cl)c1)N(Cc1ccco1)c1ccc(O)cc1	KCNQ2 inh -6.4
C=CCOc1c(Br)cc(CNc2ccc3[nH]c(=O)[nH]c3c2)cc1OCC	none
O=C(Nc1cccc(S(=O)(=O)N2CCCCCC2)c1)C1CC(=O)N(c2ccc3c(c2)OCCO3)C1 (stereo not drawn)	none
O=C(OCC(=O)N(CCc1ccccc1)Cc1ccccc1)c1cccc(O)c1	none (no result: KCNQ2 pot)
O=C(/C=C/c1ccc(F)cc1)Nc1cc(S(=O)(=O)N2CCOCC2)ccc1N1CCCC1	none (no result: KCNQ2 pot)
CCOC(=O)c1ccccc1NC(=O)c1cn(-c2ccc(C)c(C)c2)c(=O)c2ccccc12	KCNQ2 inh -6.4
N#Cc1nc(COc2ccccc2)oc1N1CCN(Cc2ccccc2)CC1	KCNQ2 inh -6.38
O=c1[nH]c(-c2ccccc2)nn1-c1ccc(Br)cc1Br	none (no result: KCNQ2 pot)
COc1ccc(Cl)c2sc(N(CCN(C)C)C(=O)CCS(=O)(=O)c3ccc(C)cc3)nc12	none (no result: KCNQ2 pot)
Cc1ccccc1NC(=O)COc1ccccc1C	none (no result: KCNQ2 pot)
COc1cccc(CNC(=O)CCC2CCCN(c3cc(C)nc(N)n3)C2)c1 (stereo not drawn)	none
C=CCNc1nc(C)c(CNc2c(C)cc(C)cc2C)nc1C#N	none
C=C[C@H]1[C@H](OC2OC(CO)C(O)C(O)C2O)OC=C(C(=O)OC)[C@H]1C[C@H]1CC(=O)C[C@H](CC(=O)CCc2ccc(O)cc2)O1 (stereo partly drawn)	none (no result: KCNQ2 pot)
COc1ccc(C(=O)Nc2c(O)ccc3ccccc23)cc1OC	none
CCCn1c(=O)c(C(=O)NCCc2ccc(OC)c(OC)c2)c(O)c2ccccc21	KCNQ2 inh -6.18
Cc1ccc(C)c2[nH]c(=O)c(CN(Cc3ccco3)C(=O)Nc3ccccc3)cc12	KCNQ2 inh -5.6
O=C(O)c1oc2ccccc2c1CSc1ccc(Cl)cc1	none
Cc1ccc(Cl)cc1N1CCN(Cc2cc3c(cc2O)CCC3)CC1	KCNQ2 inh -6
O=C(CCc1ccccc1)N/N=C/c1cccc([N+](=O)[O-])c1	none
CC(C)N(Cc1nc(-c2ccc(Cl)cc2)no1)C(=O)CCC1CCCC1	KCNQ2 inh -6.15
Cc1ccccc1NC(=O)N1CCC(NC(=O)C2CCCCC2)CC1	none
Cc1ccc(/C=C/C(=O)CCC(=O)O)cc1	none (no result: KCNQ2 pot)
CN(C)CCOC(=O)c1ccc(COc2ccccc2Br)o1	none
COc1ccc(/C(C)=N/NC(=O)c2ccccc2OCc2ccccc2)c(OC)c1	none (no result: KCNQ2 pot)
CCOC(=O)C1=NN(c2cccc(Cl)c2)C2=NC(C)=C(C(=O)OC)C(c3cccs3)N12 (stereo not drawn)	KCNQ2 inh -5.69
COc1ccccc1C(=O)NCCOc1ccc(C(C)(C)C)cc1	KCNQ2 inh -5.8
CC1(O)N(CCC(=O)Nc2cccc(F)c2)C(=O)OC12CCCCC2 (stereo not drawn)	none (no result: KCNQ2 pot)
CCC(C)C(NS(=O)(=O)c1ccc(C)cc1)C(=O)NCCCN1CCOCC1 (stereo not drawn)	KCNQ2 inh -5.61
c1ccc2sc(SCc3ccc(-c4nnco4)cc3)nc2c1	KCNQ2 inh -7.1
Cc1ccc(NC(=O)NCC2CCN(Cc3cccc(Cl)c3)CC2)c(Cl)c1	KCNQ2 pot 6.5
COC(=O)c1c(-c2ccc(C)cc2)csc1NC(=O)Cc1ccc(OC)c(OC)c1	KCNQ2 inh -6.77
COc1ccc(-c2nnc(SC(C)C(=O)NCc3ccc4c(c3)OCO4)n2Cc2ccco2)cc1 (stereo not drawn)	KCNQ2 inh -8.2
Cc1cc(N2CCCCC2)n2ncc(-c3ccccc3)c2n1	none (no result: KCNQ2 pot)
CCCC(C(=O)Nc1ccncc1)c1ccccc1 (stereo not drawn)	none
Nc1ccc(/C=C/C(=O)c2cccs2)cc1	KCNQ2 inh -6.9
COc1ccc(/C=C/C(=O)OCC(=O)NCc2ccco2)cc1OC	none (no result: KCNQ2 pot)
CCN(CC)C1CCN(C(=O)c2cc(COc3ccc(-n4cncn4)cc3)on2)C1 (stereo not drawn)	none

Assay outcomes (PubChem)
